Experimental data reported in PubChem BioAssay AID1347076 (National Center for Advancing Translational Sciences (NCATS), 2019).
Screen size: about 400,000 compounds; about 13,000 (3.2%) were called active. A call without a number means that no potency is given here. Not shown: some 18% with an inconclusive outcome. This is one part of a sample in which actives are shown more often than they occur. Calls come from the whole dose curve; as a rule, active = well fitted cell-killing curve with a large enough effect; inconclusive = small, poorly fitted or top-dose-only effect, or effect the other way; inactive = flat fitted curve, though single readings scatter.

assay: qHTS assay for MDR1-selective chemotherapeutics: Primary screen using the drug-selected MDR subline cells KB-V1; conditions: KB-V1 MDR cells viability, CellTiter-Glo, 72 h; series mostly up to 46.1 µM; note: nearly all actives have a fitted effect of over 60% in size
Method in brief: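 Readout: CellTiter-Glo luminescence, 10 min after addition. Cells: KB-V1 MDR subline, 72 h at 37 degrees C with compound. Analysis: corrected, normalized data fitted to concentration-effect curves.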
Potency is the fitted concentration of half-maximal effect.

Row | Compound | Potency
1 | COc1cc(CN2CCCN(C)CC2)c([N+](=O)[O-])cc1OC | inactive
2 | COc1ccc(CCNC(=O)C(=O)NCC2CCCN2S(=O)(=O)c2cccs2)cc1OC (stereo unspecified) | inactive
3 | C=CCn1c(SCC(=O)NCCCO)nc2sc3c(c2c1=O)CCC3 | inactive
4 | Cc1ccc(-c2nc3c(C)cc(Br)cn3c2Cc2ccccc2)cc1 | inactive
5 | CC[C@]1(O)CC2CN(CCc3c([nH]c4ccccc34)[C@@](C(=O)OC)(c3cc4c(cc3OC)N(C=O)[C@H]3[C@@](O)(C(=O)OC)[C@H](OC(C)=O)[C@]5(CC)C=CCN6CC[C@]43[C@@H]65)C2)C1 (stereo partly specified) | 20.6 µM (active)
6 | COc1ccc(C(CCN(Cc2ccc(OC)c(OC)c2)C(=O)CCl)c2ccccc2)cc1 (stereo unspecified) | 20.6 µM (active)
7 | Cc1[nH]c2ccccc2c1C(=O)C(=O)NCc1nnnn1-c1cccc(F)c1 | inactive
8 | COc1ccc(CCNC(=O)c2cn(C)c3ccc(S(=O)(=O)N(C)C4CCCCC4)cc3c2=O)cc1OC | inactive
9 | C[C@H](CO)N1C[C@H](C)[C@@H](CN(C)C(=O)c2cnccn2)Oc2ncc(Br)cc2C1=O | inactive
10 | O=C(c1cccc(S(=O)(=O)Nc2ccccc2Cl)c1)N1CCN(C(=O)c2ccco2)CC1 | inactive
11 | CCOc1ccc(C(=O)Nc2ccc3nc4c(c(Nc5ccccc5OC)c3c2)CCCC4)cc1 | inactive
12 | COc1cccc(C(=O)OCC(=O)c2[nH]c(C)c(C(C)=O)c2C)c1 | inactive
13 | Cc1onc(NC(=O)c2ccc([N+](=O)[O-])o2)c1Br | inactive
14 | N#Cc1ccc(C(=O)Nc2nc(-c3cccs3)c(C(=O)C(F)(F)F)s2)cc1 | 13 µM (active)
15 | Cc1cccc(NC(=O)CN2CCCN(S(=O)(=O)c3ccc(Br)s3)CC2)c1 | inactive
16 | NC(N)=Nc1nc(-c2ccccc2)c2cc(Cl)ccc2n1 | inactive
17 | Nc1nc2c(Br)ccc(Br)c2cc1C(=O)NCCc1ccccc1 | inactive
18 | O=C1c2cccc(OCC(=O)N3N=C(c4cccs4)CC3c3ccc(F)cc3)c2CCN1Cc1ccccc1 (stereo unspecified) | 1.64 µM (active)
19 | CCOc1ccc2nc(N3CCCC(C(=O)Nc4cc(C)ccc4C)C3)sc2c1 (stereo unspecified) | inactive
20 | CC1(Oc2cccc(F)c2)CCN(Cc2ccccc2OC(F)F)C1 (stereo unspecified) | inactive
21 | O=C(NCc1ccccc1)C1CNCC(C(=O)NCc2ccccc2)C1 (stereo unspecified) | inactive
22 | COc1ccccc1CNC(=O)c1ccc(N(C)S(=O)(=O)c2ccc(C)cc2)cc1 | inactive
23 | CCCC(NCC(=O)Nc1ccccc1C(=O)NC1CC1)c1ccccc1 (stereo unspecified) | inactive
24 | CCCNC(=O)C1(C)CCCN(Cc2cccc(C(F)(F)F)c2)C1 (stereo unspecified) | inactive

Row | Compound | Potency
25 | CCOC(=O)c1c(NC(=O)c2cc(-c3ccc(Cl)cc3)on2)sc2c1CCCC2 | inactive
26 | Cc1nn(-c2ccc(F)cc2)c(-n2cccc2)c1C(=O)N1CCN(c2ccccc2)CC1 | 20.6 µM (active)
27 | CN1CCN(c2ccc([N+](=O)[O-])c(Sc3nc4ccccc4[nH]3)c2)CC1 | 14.6 µM (active)
28 | CCN(C(=O)CSc1nnc(-c2ccncc2)o1)c1ccccc1 | inactive
29 | COc1cccc(OCC(=O)NCCS(=O)(=O)N2CCN(c3ccccc3)CC2)c1 | inactive
30 | COc1ccc(OC)c(C(O)c2ncc(-c3cccc(C(F)(F)F)c3)[nH]2)c1 (stereo unspecified) | inactive
31 | Cc1cccc(-n2c(SCC(N)=O)nc3c(c2=O)C2(CCCCC2)Cc2ccccc2-3)c1 | 18.4 µM (active)
32 | Cc1cc(C)c2sc(NC(=O)c3ccc(S(=O)(=O)N4CCCC4)cc3)nc2c1 | inactive
33 | Cc1nonc1NC(=O)c1oc2ccccc2c1C | inactive
34 | O=C(c1ccc(S(=O)(=O)c2ccccc2)cc1)N1CCCCCC1 | inactive
35 | CN(C)c1ccc(/C=N\Nc2ccc([N+](=O)[O-])cc2[N+](=O)[O-])cc1Cl | inactive
36 | Clc1ccc(-c2cccc3nccn23)cc1 | inactive
37 | CCOC(=O)c1cnc(SCC(=O)Nc2cccc(OC)c2)nc1N | inactive
38 | Cn1c(=O)c2c(n3c4ccccc4nc13)NC(=O)CC2c1cccc(Cl)c1 (stereo unspecified) | inactive
39 | COc1ccc(COC(=O)NC(C(=O)O)c2ccccc2)cc1 (stereo unspecified) | inactive
40 | CN(C)/C=C/c1c(C#N)c(=O)ncn1Cc1ccccc1 | inactive
41 | Cc1ccc(C(=O)Nc2ncccc2C)cc1S(=O)(=O)N1CCOCC1 | inactive
42 | CC1CCN(Cc2nc(-c3ccc(Cl)cc3)no2)CC1 | inactive
43 | Cc1ccccc1NC(=O)Cn1cc(C(=O)c2cccs2)c2ccccc21 | inactive
44 | CCN(CC)S(=O)(=O)c1ccc(N2CCOCC2)c(NC(=O)C2COc3ccccc3O2)c1 (stereo unspecified) | inactive
45 | COc1ccc(CCNC(=O)CSc2nc3[nH]ncc3c(=O)n2-c2cccc(C(F)(F)F)c2)cc1OC | inactive
46 | CCc1ccc(-c2cc(C(=O)NN3CCN(C)CC3)c3ccccc3n2)cc1 | inactive
47 | O=S1(=O)CC(N2CCN(CCO)CC2)CN1C1CCCC1 (stereo unspecified) | inactive
48 | O=C(O)C(c1ccccc1)N1C(=O)/C(=C\c2ccc(-c3cccc(Cl)c3)o2)SC1=S (stereo unspecified) | inactive

Row | Compound | Potency
49 | CCCCn1nnnc1C(c1cc2ccccc2o1)N(C)Cc1ccc(Cl)c(Cl)c1 (stereo unspecified) | inactive
50 | CCNC(=S)Nc1ccc2c(c1)c(=O)n(C)n2Cc1ccc(Cl)cc1 | inactive
51 | C[C@@H]1CN([C@H](C)CO)C(=O)c2cc(Br)cnc2O[C@@H]1CN(C)Cc1cncnc1 | inactive
52 | CC12CCC(C(=O)N(c3cccc(Cl)c3)C1=O)C2(C)C (stereo unspecified) | inactive
53 | O=S1(=O)CC(N2CCN(c3ccccn3)CC2)CN1Cc1ccc(F)cc1 (stereo unspecified) | inactive
54 | Fc1ccc(-c2nnc(CSc3nnc(-c4ccc5c(c4)OCO5)o3)o2)cc1 | inactive
55 | Nc1cccc(CCc2nc3ccccc3[nH]2)c1 | inactive
56 | Cc1ccccc1C#CC1=CC(=O)CC(C)(C)C1 | inactive
57 | O=C(Cn1nc(C(F)(F)F)c2c1CCCC2)Nc1ccc(Cl)cc1 | inactive
58 | Cc1ccc(Nc2nnc(SCC(=O)c3cc4ccccc4o3)s2)cc1C | 20.6 µM (active)
59 | Cc1[nH]c2c(C(=O)N3CCCC(CCC(=O)NCc4ccccc4F)C3)cccc2c1C (stereo unspecified) | 16.4 µM (active)
60 | C=Cc1ccc(Cn2c(C(=O)O)c(CNC3CCCC3)c3ccc(C)cc32)cc1 | inactive
61 | c1cc(-c2nn[nH]n2)ccc1CN1CCCCC1 | inactive
62 | Cc1ccn2c(-c3csc(Nc4ccc(C(=O)O)cc4)n3)c(C)nc2c1 | inactive
63 | CCOC(=O)c1[nH]c(C)c(C(=O)OCC(=O)N2c3ccccc3CC2C)c1C (stereo unspecified) | 2.06 µM (active)
64 | O=C(CSc1ccccc1)Nc1cccc(S(=O)(=O)N2CCCCC2)c1 | inactive
65 | CCOC(=O)c1ccc(NC(=O)Cc2cccs2)cc1 | inactive
66 | COc1ccc(-c2cc(C(=O)N3CCN(c4ccc(F)cc4)CC3)no2)cc1 | 18.4 µM (active)
67 | CCCCCNC(=O)C(c1ccc(OC)cc1)n1c(=O)c(-c2ccccc2)nc2ccccc21 (stereo unspecified) | inactive
68 | N#Cc1ccc(C(C(=O)NCc2ccccc2)n2c(=O)c(-c3ccco3)nc3ccccc32)cc1 (stereo unspecified) | inactive
69 | CCOc1ccc(S(=O)(=O)N2CCN=C2Cc2ccccc2)cc1C | inactive
70 | CC(=NCc1ccco1)c1c(C(F)(F)F)[nH]n(-c2nc3ccccc3s2)c1=O | 9.2 µM (active)
71 | COc1ccc(CSc2nnnn2-c2ccc(C(=O)O)cc2)cc1 | inactive
72 | O=C(NCc1ccccc1)C(c1ccc(F)cc1)N1CCN(C(=O)C2CCCO2)CC1 (stereo unspecified) | inactive

Row | Compound | Potency
73 | Cc1ccc(-c2nn3c(=O)cc(CN4CCN(S(=O)(=O)c5ccc(Cl)cc5)CC4)nc3s2)cc1 | inactive
74 | CC(C)(C)C(=O)CSc1nc2ccccc2o1 | inactive
75 | CN(CC(=O)NCC(c1ccccc1)N1CCCC1)S(=O)(=O)c1ccc(Cl)cc1 (stereo unspecified) | 20.6 µM (active)
76 | O=C1c2ccccc2NC(c2ccc(-c3cccc(Cl)c3)o2)N1O (stereo unspecified) | 4.61 µM (active)
77 | COc1cc(NC(=O)CCn2nc(C)cc2C)cc(OC)c1OC | inactive
78 | CC(=O)c1cccc(-c2cnc3c(NC=O)cc(-c4ccccc4Oc4ccccc4)cn23)c1 | inactive
79 | Cc1ccc(S(=O)(=O)c2cn(Cc3ccccc3)c3cc(N4CCCC4)c(F)cc3c2=O)c(C)c1 | inactive
80 | CN(C)CCCN(C(=O)c1ccc(S(=O)(=O)N2CCCCCC2)cc1)c1nc2cc3c(cc2s1)OCCO3 | inactive
81 | COc1ccc(-c2csc(N3CCN(Cc4ccc5c(c4)OCO5)CC3)n2)cc1 | 13 µM (active)
82 | CCOC(=O)CSc1nnc(-c2cccc(Br)c2)o1 | inactive
83 | Cc1ccccc1C1=NC(C(F)(F)F)(C(F)(F)F)c2c(n(-c3ccc(F)cc3)c(=O)[nH]c2=O)N1 | 14.6 µM (active)
84 | Cn1c(=O)c2c(nc(Br)n2CCSc2nc3ccccc3o2)n(C)c1=O | 6.51 µM (active)
85 | O=C(Nc1nnc(CCc2ccccc2)s1)C1CCCO1 (stereo unspecified) | inactive
86 | COc1cccc(-c2cnc3c(NC(C)=O)cc(-c4cc(F)ccc4OC)cn23)c1 | 7.31 µM (active)
87 | COc1ccc(Br)cc1CN1CCN(C(=O)c2cccc(OC)c2OC)CC1 | inactive
88 | O=C(CSc1nnc2scc(-c3ccc(F)cc3)n12)NCc1ccco1 | inactive
89 | CCN(c1ccccc1)S(=O)(=O)c1ccc(NC(=O)C(C)(C)C)cc1 | 11.6 µM (active)
90 | O=C(CN1CCN(c2ccc(F)cc2)CC1)Nc1ccccc1 | inactive
91 | Cc1ccc(CNC(=O)c2c(-c3ccccc3)noc2C)cc1 | inactive
92 | C[C@@H]1CN([C@H](C)CO)S(=O)(=O)c2ccc(C#C[C@@H](C)O)cc2O[C@@H]1CN(C)Cc1ccc(-c2ccccc2)cc1 | inactive
93 | CCN1CCN(c2ccc(/C=C/c3ccnc4ccccc34)cc2)CC1 | inactive
94 | O=c1[nH]nc(CSCc2ccccc2Cl)[nH]1 | inactive
95 | Nc1nc(N)c(N=O)c(N)n1 | inactive
96 | O=C(Nc1ccc(Cl)c(C(F)(F)F)c1)C1Cc2c(-c3ccccc3Oc3ccccc3)ccnc2O1 (stereo unspecified) | inactive
